Data reported in PubChem BioAssay (NCI).
The panel holds about 83,000 compounds, 20% with a hit somewhere; the sample as a whole holds those more often.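 Values shown are percent growth following 48 h exposure of cells in 96-well plates to a single concentration of compound; below 10 was considered active.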 Unmarked numbers belong to inactive results. Calls of active or inactive are those of the source.

Assays:
Assay in all cases: NCI-60 one-dose screen, 48 h (100 = growth as untreated, 0 = no growth, -100 = all killed)
Details in all cases: 10 µM unless noted
DU-145 prostate = system: DU-145 prostate
K-562 leukemia = system: K-562 leukemia
MALME-3M melanoma = system: MALME-3M melanoma
MDA-MB-231 breast = system: MDA-MB-231 breast
RXF 393 renal = system: RXF 393 renal
SF-268 CNS = system: SF-268 CNS
SF-295 CNS = system: SF-295 CNS
SF-539 CNS = system: SF-539 CNS
UACC-257 melanoma = system: UACC-257 melanoma
M14 melanoma = system: M14 melanoma
HCT-15 colon = system: HCT-15 colon
HT29 colon = system: HT29 colon
SNB-75 CNS = system: SNB-75 CNS
SNB-19 CNS = system: SNB-19 CNS
U251 CNS = system: U251 CNS
PC-3 prostate = system: PC-3 prostate
SK-MEL-5 melanoma = system: SK-MEL-5 melanoma
UACC-62 melanoma = system: UACC-62 melanoma
SK-MEL-28 melanoma = system: SK-MEL-28 melanoma
LOX IMVI melanoma = system: LOX IMVI melanoma

SMILES	growth (DU-145 prostate) [%]	growth (K-562 leukemia)	growth (MALME-3M melanoma)	growth (MDA-MB-231 breast)	growth (RXF 393 renal)	growth (SF-268 CNS)	growth (SF-295 CNS)	growth (SF-539 CNS)	growth (UACC-257 melanoma)	growth (M14 melanoma)	growth (HCT-15 colon)	growth (HT29 colon)	growth (SNB-75 CNS)	growth (SNB-19 CNS) [%]	growth (U251 CNS)	growth (PC-3 prostate)	growth (SK-MEL-5 melanoma)	growth (UACC-62 melanoma) [%]	growth (SK-MEL-28 melanoma)	growth (LOX IMVI melanoma)
COc1ccc2sc3c(NCCCN(C)C)nc4ccccc4c3c(=O)c2c1	41.3	-21.9% (active)	58%	-6.11% (active)	44.1%	66.4%	83.7%	1.35% (active)	76.7%	-57.8% (active)	50.2%	-47.5% (active)	53.5%	71.4	-1.18% (active)	63%	66.4%	77.3	-73.1% (active)	–
O=C(CCN1C(=O)/C(=C/c2ccc(O)cc2)SC1=S)Nc1ccccc1	110	81.8%	95.4%	91.1%	103%	93.5%	91%	97.8%	104%	97.4%	90.8%	118%	89.3%	91.4	–	90.5%	101%	81.6	97.3%	97.6%
COc1c(B(O)O)cc(F)cc1-c1nc2ccc3[nH]ncc3c2c2c1CCCC2	11.1	30.5%	20.3%	22%	-34.5% (active)	9.38% (active)	10.8%	-13.4% (active)	20.1%	28.3%	3.63% (active)	13%	-94.5% (active)	11.3	11.8%	13.3%	17.1%	20.6	21.3%	–
CCCCCCCCCCCCCCCCCCOc1ccccc1CCCOP(=O)(O)OCC[N+](C)(C)C	75	69.2%	89.5%	78.2%	11.1%	62.5%	52.4%	91.4%	88%	77.7%	51.3%	12.7%	83.3%	33.7	–	0.281% (active)	80.9%	55.7	93.1%	58.1%
COc1cccc(-c2nc(-c3ccc(NC(=O)C(C)C)cc3)[nH]c2-c2ccnc(Br)c2)c1	61.4	1.17% (active)	34.4%	52.3%	-31% (active)	51.6%	-42.9% (active)	16%	52.8%	40.2%	7.17% (active)	23%	10.5%	44.6	32%	18.7%	6.14% (active)	37.1	47%	–
C=C1C(=O)O[C@H]2[C@H]1CC/C(COC(=O)CCSSCCC(=O)OC/C1=C/CC[C@@]3(C)O[C@H]3[C@H]3OC(=O)C(=C)[C@@H]3CC1)=C\CC[C@@]1(C)O[C@@H]21	10.7	-1.59% (active)	-27.1% (active)	-83.7% (active)	-93.6% (active)	24.8%	72.9%	-63.4% (active)	-7.74% (active)	-10.1% (active)	-74.2% (active)	-78.7% (active)	52.5%	39.2	-12% (active)	-11.6% (active)	41.7%	36.7	-42.8% (active)	–
COc1ccc(NC2=C(Br)C(=O)C(C)=C(C)C2=O)cc1	106	-2.92% (active)	94.4%	-55.4% (active)	102%	98%	98.9%	90.6%	72.8%	97%	91.6%	117%	72%	85.2	–	73.1%	92.3%	84.4	103%	-35.6% (active)
CN(C)c1ccc(/C=N\Nc2cc(=O)[nH]c3ccc(Cl)cc23)cc1	123	91.8%	122%	91.5%	105%	99.5%	98%	101%	98.1%	94.5%	99.3%	96%	78.4%	96.9	–	86.4%	98.3%	82.1	114%	99%
